The inhibition is the drop in the measured response relative to a control, in per cent.

Molecules are shown by their SMILES. The whole screen tested about 360,000 compounds, of which about 1,400 (0.39%) were called active. Only a selection was taken, and actives are over-represented in it overall. A number with no mark means an inactive call. Cut-off read from the data, not from the text of the source: active = inhibition above about 21%; inactive = the rest.

The target in the assay is Receptor-interacting serine/threonine-protein kinase 2 (Homo sapiens) (UniProt O43353). Briefly: NOD2-RIPK2 binding disruptors in cells, primary screen, fluorescence, CHO cells, BLA complementation (AID 624267).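 Note: 0% = vehicle only and 100% = reference blocker.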 To be noted: CHO BLA complementation NOD2-RIPK2, CCF4 ratio; at 4.98 µM; hits give high values.
Chain of Receptor-interacting serine/threonine-protein kinase 2 (Homo sapiens) (O43353 whole entry, looked up): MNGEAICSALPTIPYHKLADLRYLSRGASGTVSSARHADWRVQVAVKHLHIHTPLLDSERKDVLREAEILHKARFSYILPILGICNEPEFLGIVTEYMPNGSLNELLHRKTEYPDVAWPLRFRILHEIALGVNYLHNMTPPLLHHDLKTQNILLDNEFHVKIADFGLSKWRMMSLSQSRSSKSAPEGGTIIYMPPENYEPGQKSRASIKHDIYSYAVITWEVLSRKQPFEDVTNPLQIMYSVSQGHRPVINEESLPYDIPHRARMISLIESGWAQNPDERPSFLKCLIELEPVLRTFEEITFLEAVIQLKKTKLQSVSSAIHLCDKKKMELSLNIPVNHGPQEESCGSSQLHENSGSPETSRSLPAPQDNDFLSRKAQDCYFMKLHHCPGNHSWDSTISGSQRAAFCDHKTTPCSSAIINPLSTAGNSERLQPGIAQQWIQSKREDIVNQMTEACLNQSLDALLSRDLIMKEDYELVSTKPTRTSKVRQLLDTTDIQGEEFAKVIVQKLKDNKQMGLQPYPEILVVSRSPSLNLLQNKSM
With `CCCCn1nnnc1C1(C)CCC(=O)N1Cc1ccc(OC)c(OC)c1` (configuration not stated), the inhibition is -13.3%.

For the compound `O=C(CCN1CCc2ccccc2C(O)(c2ccccc2)C1)c1ccc2c(c1)OCCO2` (configuration not stated), the inhibition was 26.2% (active).

Take `CCOC(=O)c1c(NC(=O)C2CCN(S(=O)(=O)c3ccc(Cl)cc3)CC2)sc2c1CCCC2`: the inhibition is 4.57%.

As to `CCOC(=O)C1=C(C)NC2=C(C(=O)CC(C)(C)C2)C1c1ccsc1` (configuration not stated), the inhibition is 2.36%.

On to `NS(=O)(=O)c1cccc(NC(=O)COC(=O)c2cc([N+](=O)[O-])ccc2N2CCCC2)c1`, for which the inhibition was -11.1%.

Take `O=C(NN1C(=O)C2C3C=CC(O3)C2C1=O)c1ccncc1` (configuration not stated): the inhibition was -1.04%.

Turning to `COc1ccccc1C(=O)Nc1nc2nc(-c3ccccc3)cc(=O)n2[nH]1`, the inhibition is -2.48%.

As for `Cc1ccc(NS(=O)(=O)c2ccc(C(=O)NCCCN3CCOCC3)cc2)cc1`, the inhibition was -3.35%.

As to `CC(C=Cc1ccccc1)=NNS(=O)(=O)c1ccc([N+](=O)[O-])cc1`, the inhibition was 3.79%.

In the case of `CC(C)(C)NC(=O)COC(=O)c1cc(Br)ccc1Cl`, the inhibition was -6.13%.

With `CCC1Sc2ccc(S(=O)(=O)CCC(=O)NCc3cccs3)cc2NC1=O` (configuration not stated), the inhibition is -15.1%.

For `O=[N+]([O-])c1c(NCCO)cc(Sc2nc3ccccc3s2)c2nonc12`, the inhibition was 86.9% (active).

On to `CC(=O)Nc1cccc(Nc2ccc(C#N)cc2)c1`, for which the inhibition is 3.65%.

As to `CCCOC(=O)c1ccc(N2C(=O)c3ccccc3C2=O)cc1`, the inhibition was 1.19%.

In the case of `CC[C@H]1CN2CCc3cc(OC)c(OC)cc3[C@@H]2C[C@@H]1C[C@H]1NCCc2cc(OC)c(OC)cc21`, the inhibition is 23.9% (active).

With `N#CCCN(C(=O)COC(=O)c1ccc(S(=O)(=O)N2CCCCCC2)cc1)c1ccccc1`, the inhibition was -9.9%.

As to `CNC(=O)n1ccc(C(=O)N2CCCCC2)n1`, the inhibition was 1.22%.

As for `C=CC(COCc1ccccc1)N(Cc1ccccc1)S(=O)(=O)c1ccccc1Br` (configuration not stated), the inhibition is 0.84%.

As for `Cc1cc(NS(=O)(=O)c2ccc(NC(=S)NC(=O)c3ccc(F)cc3Cl)cc2)no1`, the inhibition was -13%.

On to `N#Cc1cccc(NC(=O)COC(=O)c2ccccc2C(=O)c2ccc(Cl)c([N+](=O)[O-])c2)c1`, for which the inhibition is 39.9% (active).

With `CCc1nn(CCCC(=O)Nc2ccc(C)cc2C)c(=O)c2cc3occc3n12`, the inhibition is 4.65%.

For the compound `O=S(=O)(c1ccc(OCC(O)CN2CCN(c3ccccc3Cl)CC2)cc1)N1CCOCC1` (configuration not stated), the inhibition was -2.63%.

Turning to `C[C@@H](NC(=O)c1nc[nH]c1C(=O)N1CCN(C(=O)OC(C)(C)C)CC1)c1ccccc1`, the inhibition was 1.84%.

Consider `CN(C)/C=C(/C(=O)c1ccccc1)S(=O)(=O)c1ccc(Cl)cc1`, for which the inhibition is 10.5%.

For the compound `Cc1ccccc1CS(=O)(=O)CC1(O)CCN(C(=O)c2cccc(C(F)(F)F)c2)CC1`, the inhibition is -2.24%.

For `CC(C)(C)n1nc2c(c1NC(=O)c1ccc(S(=O)(=O)N3CCCC3)cc1)CS(=O)C2` (configuration not stated), the inhibition is 1.52%.

On to `O=C(Nc1ccc(OCCO)cc1)c1csc([C@H]2C[C@H](O)[C@@H](CO)O2)n1`, for which the inhibition was -10.7%.

Turning to `CC(=O)c1cc(C#N)c(N2CC(C)OC(C)C2)nc1C` (configuration not stated), the inhibition was 0.19%.

Turning to `Cc1ccc(C)c(NS(=O)(=O)c2c(C)[nH]c(C)c2C(=O)N2CCCCC2)c1`, the inhibition is -5.02%.

Take `Cc1nnc(NC2=NCCCCC2)o1`: the inhibition is -2.4%.

`COc1ccc(C(CNC(=O)COc2ccc([N+](=O)[O-])cc2)N2CCCCC2)cc1` (configuration not stated): the inhibition was 0.77%.

Turning to `O=C(Cc1cccs1)Nc1ccc([N+](=O)[O-])cc1`, the inhibition is 3.09%.

Regarding `O=C(Cc1csc(Nc2nc(=S)[nH]c3ccccc23)n1)NCCCN1CCN(c2cccc(Cl)c2)CC1`, the inhibition was 38.1% (active).

Turning to `CC(OC(=O)c1cc2ccccc2o1)C(=O)Nc1ccc(N2CCOCC2)cc1` (configuration not stated), the inhibition is -6.36%.

Consider `COCCNC(=O)C(c1ccc(C)o1)N(Cc1cccs1)C(=O)c1snc(C(N)=O)c1N` (configuration not stated), for which the inhibition is -22%.

With `COCCCNC(=O)Cn1c(=O)n(Cc2ccccc2Cl)c(=O)c2cc(OC)c(OC)cc21`, the inhibition is -13.8%.

As to `Cc1nnc(SCC(=O)Nn2cnnc2)s1`, the inhibition is 34.9% (active).

`FC(F)(F)C1CCCN(c2nsc3ccccc23)C1` (configuration not stated): the inhibition is 31% (active).

Take `O=C(O)c1ccc2c(c1)C(=O)N(c1ccc(/C=C/C(=O)c3ccccc3)cc1)C2=O`: the inhibition is 23.8% (active).

Turning to `CCSc1ccccc1C(=O)Nc1ccc2c(c1)OCO2`, the inhibition was 1.86%.

In the case of `COc1ccc(C)cc1NC(=O)CCS(=O)(=O)c1cccc2nonc12`, the inhibition was 4.16%.

As for `COc1ccc(OC)c(N=Cc2c(O)[nH]c3ccccc23)c1`, the inhibition is 68.3% (active).

Turning to `Cc1ccc(C(=O)N2CCC(n3nccc3NC(=O)Nc3cccc(F)c3)CC2)cn1`, the inhibition is -2.88%.

On to `COC(=O)[C@]1(C)CCC[C@@]2(C)C3CC[C@]4(OC(C)=O)C[C@@]3(CCC21)CC4=NO` (some centres not stated), for which the inhibition was 6.55%.

For `CC(C)c1cc(C(=O)N/N=C/c2ccoc2)c(O)c(C(C)C)c1`, the inhibition was -15.4%.

As to `NC(Cc1ccccc1)c1csc(Nc2cc(Oc3ccccc3)ncn2)n1` (configuration not stated), the inhibition was -5.36%.

For `COc1cccc(-c2cnc(C(O)c3ccccc3OC)[nH]2)c1` (configuration not stated), the inhibition was -4.35%.

Take `CC1CC(C)CN(S(=O)(=O)c2cccc(C(=O)N3C(=O)c4cccc(N)c4C3=O)c2)C1` (configuration not stated): the inhibition was 30.1% (active).

Regarding `COC(=O)c1ccc(C2NC(=O)NC(C)=C2C(=O)N(C)C)cc1` (configuration not stated), the inhibition was -10%.

Consider `O=C(NC(=S)NC1CCSC1=O)c1ccccc1F` (configuration not stated), for which the inhibition is -9.93%.

Consider `COc1ccc(-c2nc3cnccn3c2NC(C)(C)CC(C)(C)C)cc1O`, for which the inhibition is 7.55%.

For the compound `O[C@H]1C[C@H](c2ccc(Cl)cc2)N(Cc2cccs2)C[C@@H]1n1cc(C2CC2)nn1`, the inhibition was 21.6% (active).

As to `O=[N+]([O-])c1cc(S(=O)(=O)NCCc2ccccn2)ccc1Cl`, the inhibition was 5.34%.

As to `COc1ccc2ccccc2c1CNCc1ccccn1`, the inhibition is -4.61%.

As to `Cc1cccc(OC(C)C(=O)N2CCc3ccccc3C2)c1` (configuration not stated), the inhibition is -10.7%.

Turning to `O=C(c1cccc(-n2cccc2)c1)N1CCN(S(=O)(=O)c2ccc(F)cc2)CC1`, the inhibition was -0.82%.

With `Cc1cccc(CS(=O)(=O)c2ncc(Cl)c(C(=O)Nc3ccc(F)cc3)n2)c1`, the inhibition is 95.7% (active).

On to `CCOC(=O)C1=C(c2ccccc2)NC(=O)NC1c1cc(OCC)c(O)c([N+](=O)[O-])c1` (configuration not stated), for which the inhibition is 6.34%.

Take `CCN(C(=O)COC(=O)C1CCN(S(=O)(=O)c2ccc(C)c(C)c2)CC1)C1CCS(=O)(=O)C1` (configuration not stated): the inhibition is -0.71%.

In the case of `Cc1cc(C)n(CC(O)COc2ccc(C(C)(C)C)cc2)n1` (configuration not stated), the inhibition was -8.7%.

As to `CC(C)N1C(=O)c2ccccc2NC(=O)C1C(=O)NCc1cccs1` (configuration not stated), the inhibition is -11.7%.

On to `CN1CCN(CCCNC(=O)c2ccc(/C=C3\Oc4ccccc4N(Cc4ccc(Cl)cc4)C3=O)cc2)CC1`, for which the inhibition is 33.1% (active).

Turning to `CC1CCN(C(=O)c2ccccc2NC(=O)Cc2ccccc2)CC1`, the inhibition is -1.45%.

Take `O=[N+]([O-])c1ccc(COc2ccccc2CN2CCOCC2)cc1`: the inhibition is -0.03%.

Take `CCCc1cc(=O)oc2c(C)c(OCC(=O)Nc3ccccn3)ccc12`: the inhibition was -2.73%.

As for `NC(CSC12CC3CC(CC(C3)C1)C2)C(=O)O` (configuration not stated), the inhibition is 2.91%.

Take `NC(=O)NC(=O)C(OC(=O)CCNS(=O)(=O)c1ccccc1)c1ccccc1` (configuration not stated): the inhibition is -7.31%.

As for `COc1ccc(C2=CC(c3cccc(OC)c3)n3nnnc3N2)cc1` (configuration not stated), the inhibition is 26.8% (active).

On to `O=S(=O)(Nc1ccccn1)c1cccc(S(=O)(=O)c2ccc(Cl)cc2)c1`, for which the inhibition is -8.24%.

`COc1ccc(NC(=O)C(c2ccncc2)n2c(=O)c(-c3cc4ccccc4[nH]3)nc3ccccc32)cc1` (configuration not stated): the inhibition was 37.2% (active).

Take `Cn1c(SCC(=O)C(C)(C)C)nnc1-c1ccccn1`: the inhibition was 2.6%.

For the compound `CN1CCN(S(=O)(=O)c2cccc(C(=O)N3CCc4ccccc43)c2)CC1`, the inhibition is 2.86%.

Consider `O=S(=O)(c1ccc2c(c1)OCCO2)N1CCc2ccccc21`, for which the inhibition is -1.2%.

On to `CN1CCN(/N=C/c2ccc(-c3ccc([N+](=O)[O-])cc3)o2)CC1`, for which the inhibition was 21.4% (active).

`O=C(COC(=O)c1ccccc1NC(=O)c1ccco1)Nc1ccc2c(c1)OC(F)(F)O2`: the inhibition was -2.03%.

Consider `CCc1ccc(OC2(C)CCN(CCOc3ccc(C)cc3)C2)cc1` (configuration not stated), for which the inhibition is 0.79%.

On to `Cc1nn(C)cc1N1C(=O)c2cccc3c(N)ccc(c23)C1=O`, for which the inhibition was 24.3% (active).

Consider `COc1cccc(CC(=O)OCC(=O)NCc2ccc3c(c2)OCO3)c1`, for which the inhibition was 9.81%.

`CCCCC(CC(C)O)c1n[nH]c(=S)n1-c1ccccc1` (configuration not stated): the inhibition was -17.4%.

On to `C/C(CC(C)C)=N\Oc1nc(C)cc(C)n1`, for which the inhibition is -7.31%.

For `O=C(Cc1ccccc1)Nc1c(Cl)ccc2nsnc12`, the inhibition was -10.4%.

Take `CCOc1ccc(CN2CCC(n3nccc3NC(=O)C3CC3)CC2)cc1CO`: the inhibition was -4.91%.

As to `O=C(CCNc1n[nH]c(=O)[nH]c1=O)N/N=C\c1ccc(Br)cc1`, the inhibition was -5.19%.

`CC(=O)Oc1ccc(C)cc1N1C(=O)c2ccc(C(=O)O)cc2C1=O`: the inhibition was -5.17%.

In the case of `O=C(NN1C(=O)C2C3C=CC(O3)C2C1=O)c1ccccc1` (configuration not stated), the inhibition was -0.12%.

As to `CN(C)S(=O)(=O)c1cccc(C(=O)OCC(=O)N2CCCC2=O)c1`, the inhibition is -8.86%.

With `CN1CCN(/N=C/c2ccc(C#N)cc2)CC1`, the inhibition is -13.1%.
